Measured values published in the supplement of paper PMC9262897, “Low-cost anti-mycobacterial drug discovery using engineered E. coli” (Nature Communications, 2022).
Structures can show the parent of a compound that is named as a salt. ± gives the standard deviation of the averaged measurements.

Key:
Assay in all cases: growth (OD600 after 10 h); higher = more growth (less inhibition)
[1] = system: E. coli TESEC Alr+ wild-type control; settings: compound 0.1 mM; raw OD600 reference: median of DMSO wells 0.241, cell-free background 0.041
Procedure: (§1)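 TESEC Mtb Alr E. coli, or the Alr+ wild-type control, in 384-well plates with Prestwick library compounds at 0.1 mM and 1% DMSO, across arabinose induction levels of 1E3 to 1E7 nM. Growth is read as OD600 after 10 h at 37 °C in triplicate biological replicates.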

E. coli TESEC Mtb Alr [2] = settings: compound 0.1 mM
Procedure: as §1

E. coli TESEC Mtb Asd = settings: compound 0.1 mM
Procedure: (§2)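 TESEC E. coli strains in which the native enzyme is deleted and replaced by arabinose-inducible Mtb Asd, DapB, CysH or TrpD, each grown in its selective medium. Strains were screened against the Prestwick library at 0.1 mM and 1% DMSO in 384-well format at low and high arabinose induction. Growth is read as OD600 after 10 h in triplicate.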

E. coli TESEC Mtb DapB = settings: compound 0.1 mM
Procedure: as §2

[3] = system: E. coli TESEC Alr+ wild-type control; settings: compound 0.1 mM; raw OD600 reference: median of DMSO wells 0.49, cell-free background 0.052
Procedure: (§3)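 TESEC Mtb Alr E. coli (ΔaraC ΔtolC ΔentC Δalr ΔdadX, arabinose-inducible Mtb Alr) or the Alr+ wild-type control strain, grown in defined M9-fructose medium without D-alanine in 96-well plates with Prestwick library compounds at 0.1 mM and 1% DMSO. Low Alr induction is 0.1 µM arabinose and high induction is 10 mM arabinose.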

E. coli TESEC Mtb Alr [4] = settings: compound 0.1 mM; remark: listed apart in the source
Procedure: as §3

[5] = arabinose 1000 nM, raw OD600 reference: median of DMSO wells 0.294, cell-free background 0.041
[6] = arabinose 10000 nM, raw OD600 reference: median of DMSO wells 0.264, cell-free background 0.041
[7] = arabinose 100000 nM, raw OD600 reference: median of DMSO wells 0.201, cell-free background 0.041
[8] = arabinose 1000000 nM, raw OD600 reference: median of DMSO wells 0.193, cell-free background 0.041
[9] = arabinose 10000000 nM, raw OD600 reference: median of DMSO wells 0.146, cell-free background 0.041
[10] = arabinose induction (level): High, raw OD600 reference: median of DMSO wells 0.331, cell-free background 0.041
[11] = arabinose induction (level): Low, raw OD600 reference: median of DMSO wells 0.417, cell-free background 0.041
[12] = arabinose induction (level): High, raw OD600 reference: median of DMSO wells […], cell-free background 0.041
[13] = arabinose induction (level): Low, raw OD600 reference: median of DMSO wells 0.227, cell-free background 0.041
[14] = arabinose 100 nM, raw OD600 reference: median of DMSO wells 0.413, cell-free background 0.052
[15] = arabinose 10000000 nM, raw OD600 reference: median of DMSO wells […], cell-free background 0.052

Row | Structure (SMILES) | growth [1] | growth (E. coli TESEC Mtb Alr [2]; [5]) | growth (E. coli TESEC Mtb Alr [2]; [6]) | growth (E. coli TESEC Mtb Alr [2]; [7]) | growth (E. coli TESEC Mtb Alr [2]; [8]) | growth (E. coli TESEC Mtb Alr [2]; [9]) | growth (E. coli TESEC Mtb Asd; [10]) | growth (E. coli TESEC Mtb Asd; [11]) | growth (E. coli TESEC Mtb DapB; [12]) | growth (E. coli TESEC Mtb DapB; [13]) | growth [3] | growth (E. coli TESEC Mtb Alr [4]; [14]) | growth (E. coli TESEC Mtb Alr [4]; [15])
1 | Cc1cc(C(=O)NNCc2ccccc2)no1 [Isocarboxazid] | 0.253 ± 0.0036 | 0.319 ± 0.014 | 0.28 ± 0.0081 | 0.234 ± 0.0096 | 0.198 ± 0.0079 | 0.158 ± 0.0025 | 0.492 ± 0.0092 | 0.441 ± 0.039 | 0.211 ± 0.023 | 0.239 ± 0.035 | 0.463 ± 0.036 | 0.402 ± 0.014 | 0.362 ± 0.013
2 | CCc1ccc(CCOc2ccc(CC3SC(=O)NC3=O)cc2)nc1 (stereo not drawn) [Pioglitazone] | 0.225 ± 0.0024 | 0.268 ± 0.012 | 0.267 ± 0.0054 | 0.176 ± 0.0064 | 0.164 ± 0.002 | 0.15 ± 0.0092 | 0.292 ± 0.045 | 0.334 ± 0.04 | 0.191 ± 0.0045 | 0.191 ± 0.011 | 0.577 ± 0.076 | 0.426 ± 0.018 | 0.358 ± 0.023
3 | CCOC(=O)N1CCC(=C2c3ccc(Cl)cc3CCc3cccnc32)CC1 [Loratadine] | 0.146 ± 0.0043 | 0.17 ± 0.0039 | 0.205 ± 0.0047 | 0.173 ± 0.0098 | 0.0897 ± 0.0023 | 0.103 ± 0.0051 | 0.175 ± 0.01 | 0.246 ± 0.023 | 0.195 ± 0.0081 | 0.179 ± 0.0076 | 0.402 ± 0.0043 | 0.391 ± 0.0066 | 0.0517 ± 0.00062
4 | Cc1cn[nH]c1 [Fomepizole] | 0.242 ± 0.0098 | 0.2912 ± 0.0021 | 0.249 ± 0.0059 | 0.231 ± 0.024 | 0.178 ± 0.003 | 0.137 ± 0.0022 | 0.233 ± 0.036 | 0.364 ± 0.065 | 0.193 ± 0.014 | 0.215 ± 0.0091 | 0.554 ± 0.016 | 0.423 ± 0.011 | 0.367 ± 0.017
5 | CCOC(=O)O[C@]1(C(=O)OCCl)CC[C@H]2[C@@H]3CCC4=CC(=O)C=C[C@]4(C)[C@H]3[C@@H](O)C[C@@]21C [Loteprednol etabonate] | 0.135 ± 0.003 | 0.167 ± 0.02 | 0.15 ± 0.0072 | 0.196 ± 0.028 | 0.114 ± 0.01 | 0.179 ± 0.0076 | 0.24 ± 0.019 | 0.26 ± 0.14 | 0.174 ± 0.027 | 0.233 ± 0.028 | 0.473 ± 0.12 | 0.371 ± 0.017 | 0.219 ± 0.024
6 | O=C(O)COC(=O)Cc1ccccc1Nc1c(Cl)cccc1Cl [Aceclofenac] | 0.154 ± 0.0035 | 0.205 ± 0.019 | 0.223 ± 0.015 | 0.12 ± 0.007 | 0.141 ± 0.0064 | 0.132 ± 0.012 | 0.205 ± 0.026 | 0.263 ± 0.011 | 0.156 ± 0.0075 | 0.176 ± 0.028 | 0.424 ± 0.0057 | 0.352 ± 0.034 | 0.244 ± 0.015
7 | O=C(NCC1CCCCN1)c1cc(OCC(F)(F)F)ccc1OCC(F)(F)F (stereo not drawn) [Flecainide acetate] | 0.2202 ± 0.00045 | 0.2999 ± 0.00055 | 0.276 ± 0.0049 | 0.188 ± 0.0093 | 0.168 ± 0.0038 | 0.143 ± 0.0024 | 0.263 ± 0.026 | 0.42 ± 0.091 | 0.178 ± 0.016 | 0.213 ± 0.019 | 0.495 ± 0.081 | 0.412 ± 0.011 | 0.356 ± 0.018
8 | CC(CCc1ccc(O)cc1)NCCc1ccc(O)c(O)c1 (stereo not drawn) [Dobutamine hydrochloride] | 0.116 ± 0.0039 | 0.227 ± 0.021 | 0.174 ± 0.0051 | 0.198 ± 0.0044 | 0.116 ± 0.0039 | 0.115 ± 0.0067 | 0.176 ± 0.006 | 0.165 ± 0.029 | 0.19 ± 0.02 | 0.167 ± 0.02 | 0.539 ± 0.008 | 0.409 ± 0.0099 | 0.343 ± 0.018
9 | Cc1ccc(O)c([C@H](CCN(C(C)C)C(C)C)c2ccccc2)c1 [Tolterodine tartrate] | 0.163 ± 0.0078 | 0.245 ± 0.0098 | 0.283 ± 0.0087 | 0.201 ± 0.0068 | 0.148 ± 0.0076 | 0.191 ± 0.0035 | 0.245 ± 0.032 | 0.38 ± 0.025 | 0.198 ± 0.018 | 0.238 ± 0.036 | 0.55 ± 0.029 | 0.417 ± 0.0075 | 0.3 ± 0.013
10 | CCn1cc(C(=O)O)c(=O)c2ccc(C)nc21 [Nalidixic acid sodium salt] | 0.04987 ± 0.00029 | 0.0467 ± 0.0009 | 0.0394 ± 0.00056 | 0.0502 ± 0.0012 | 0.0413 ± 0.0013 | 0.05153 ± 0.00015 | 0.09847 ± 0.00049 | 0.0829 ± 0.0083 | 0.0992 ± 0.0072 | 0.0689 ± 0.0001 | 0.0678 ± 0.0015 | 0.0753 ± 0.014 | 0.0595 ± 0.0029
11 | Cc1c(O)cccc1C(=O)N[C@@H](CSc1ccccc1)[C@H](O)CN1C[C@H]2CCCC[C@H]2C[C@H]1C(=O)NC(C)(C)C [Nelfinavir mesylate] | 0.279 ± 0.06 | 0.329 ± 0.0095 | 0.284 ± 0.031 | 0.323 ± 0.062 | 0.148 ± 0.0082 | 0.276 ± 0.041 | 0.215 ± 0.019 | 0.275 ± 0.015 | 0.197 ± 0.077 | 0.23 ± 0.086 | 0.509 ± 0.09 | – | –
12 | CNCC(O)c1ccc(O)c(O)c1 (stereo not drawn) [Racepinephrine HCl] | 0.243 ± 0.0062 | 0.302 ± 0.0045 | 0.291 ± 0.0096 | 0.199 ± 0.0083 | 0.186 ± 0.0042 | 0.155 ± 0.0036 | 0.27 ± 0.052 | 0.44 ± 0.018 | 0.193 ± 0.0072 | 0.273 ± 0.06 | 0.605 ± 0.029 | 0.4177 ± 0.0019 | 0.288 ± 0.015
13 | C[C@]12C[C@H](O)[C@H]3[C@@H](CCC4=CC(=O)CC[C@@]43C)[C@@H]1CC[C@@H]2C(=O)CO [Corticosterone] | 0.143 ± 0.0016 | 0.195 ± 0.006 | 0.252 ± 0.011 | 0.143 ± 0.015 | 0.16 ± 0.0065 | 0.134 ± 0.0044 | 0.235 ± 0.059 | 0.268 ± 0.055 | 0.179 ± 0.017 | 0.206 ± 0.032 | 0.418 ± 0.033 | 0.402 ± 0.017 | 0.246 ± 0.0064
14 | CC(C[N+](C)(C)C)OC(N)=O (stereo not drawn) [Bethanechol chloride] | 0.24 ± 0.0039 | 0.283 ± 0.0042 | 0.28 ± 0.0036 | 0.195 ± 0.014 | 0.222 ± 0.021 | 0.139 ± 0.0046 | 0.373 ± 0.07 | 0.381 ± 0.028 | 0.2 ± 0.024 | 0.242 ± 0.025 | 0.603 ± 0.0074 | 0.438 ± 0.0061 | 0.349 ± 0.006
15 | Cc1onc(-c2c(Cl)cccc2Cl)c1C(=O)N[C@@H]1C(=O)N2[C@@H]1SC(C)(C)[C@@H]2C(=O)O [Dicloxacillin sodium salt hydrate] | 0.222 ± 0.0048 | 0.226 ± 0.11 | 0.261 ± 0.0043 | 0.196 ± 0.02 | 0.185 ± 0.007 | 0.149 ± 0.0044 | 0.251 ± 0.056 | 0.311 ± 0.09 | 0.188 ± 0.028 | 0.226 ± 0.018 | 0.516 ± 0.11 | 0.403 ± 0.0099 | 0.351 ± 0.017
